# According to the supplement of paper PMC8728848:
# Only a selection was taken, and the strongest signals are over-represented in it overall.
# B1: GSL-I-B4 (Griffonia simplicifolia) (protein)
# chain: NFWSDVEDSIIFQGDANTTAGTLQLCKTNQYGTPLQWSAGRALYSDPVQLWDNKTESVASFYTEFTFFLKITGNGPADGLAFFLAPPDSDVKDAGEYLGLFNKSTATQPSKNQVVAVEFDTWTNPNFPEPSYRHIGINVNSIVSVATKRWEDSDIFSGKIATARISYDGSAEILTVVLSYPDGSDYILSHSVDMRQNLPESVRVGISASTGNNQFLTVYILSWRFSSNLQSTSVKAAMEPEITRTVV
# What was measured:
# Assay in all cases: glycan array binding signal (z-score within array); higher = stronger binding
# Conditions in all cases: glycan notation: IUPAC condensed, linker removed
# [1] = biological target: Gal(b1-4)GlcNAc(b1-2)Man(a1-3)[Gal(b1-4)GlcNAc(b1-2)Man(a1-6)][Gal(b1-4)GlcNAc(b1-4)]Man(b1-4)GlcNAc(b1-4)[Fuc(a1-6)]GlcNAc
# Summary of the method: (§1)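 The binding signal is a Z-score computed within each array. Data were drawn from 3228 arrays in the Consortium for Functional Glycomics database, restricted to those with a known protein sequence. Scores were averaged over arrays of the same protein sequence at different concentrations or buffers, and over linkers, and negative values can be taken as non-binding.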
# [2] = biological target: Gal(b1-4)GlcNAc(b1-2)Man(a1-3)[GlcNAc(b1-4)][Gal(b1-4)GlcNAc(b1-2)Man(a1-6)]Man(b1-4)GlcNAc(b1-4)GlcNAc
# Summary of the method: as §1
# [3] = biological target: Gal(b1-4)GlcNAc(b1-2)Man(a1-6)Man(b1-4)GlcNAc(b1-4)GlcNAc
# Summary of the method: as §1
# [4] = biological target: Gal(b1-4)GlcNAc(b1-3)Gal(b1-4)GlcNAc(b1-3)Gal(b1-4)GlcNAc(b1-3)Gal(b1-4)GlcNAc(b1-3)Gal(b1-4)GlcNAc(b1-3)Gal(b1-4)GlcNAc(b1-2)Man(a1-3)[Gal(b1-4)GlcNAc(b1-3)Gal(b1-4)GlcNAc(b1-3)Gal(b1-4)GlcNAc(b1-3)Gal(b1-4)GlcNAc(b1-3)Gal(b1-4)GlcNAc(b1-3)Gal(b1-4)GlcNAc(b1-2)Man(a1-6)]Man(b1-4)GlcNAc(b1-4)GlcNAc
# Summary of the method: as §1
# Gal3S(b1-4)Glc = biological target: Gal3S(b1-4)Glc
# Summary of the method: as §1
# Gal3S(b1-4)GlcNAc = biological target: Gal3S(b1-4)GlcNAc
# Summary of the method: as §1
# [5] = biological target: GalNAc(a1-3)GalNAc(b1-3)Gal(a1-4)Gal(b1-4)Glc
# Summary of the method: as §1
# GalNAc3S(b1-4)GlcNAc = biological target: GalNAc3S(b1-4)GlcNAc
# Summary of the method: as §1
# [6] = biological target: GlcNAc(a1-4)Gal(b1-4)GlcNAc
# Summary of the method: as §1
# [7] = biological target: GlcNAc(b1-2)[GlcNAc(b1-4)]Man(a1-3)[GlcNAc(b1-4)][GlcNAc(b1-2)[GlcNAc(b1-6)]Man(a1-6)]Man(b1-4)GlcNAc(b1-4)GlcNAc
# Summary of the method: as §1
# [8] = biological target: GlcNAc(b1-2)[GlcNAc(b1-4)]Man(a1-3)[GlcNAc(b1-4)][GlcNAc(b1-2)[GlcNAc(b1-6)]Man(a1-6)]Man(b1-4)GlcNAc(b1-4)[Fuc(a1-6)]GlcNAc
# Summary of the method: as §1
# [9] = biological target: GlcNAc(b1-3)Gal(b1-4)GlcNAc
# Summary of the method: as §1
# [10] = biological target: GlcNAc(b1-3)Gal(b1-4)GlcNAc(b1-3)Gal(b1-4)GlcNAc(b1-2)Man(a1-3)[GlcNAc(b1-3)Gal(b1-4)GlcNAc(b1-3)Gal(b1-4)GlcNAc(b1-2)Man(a1-6)]Man(b1-4)GlcNAc(b1-4)GlcNAc
# Summary of the method: as §1
# [11] = biological target: GlcNAc(b1-3)Gal(b1-4)GlcNAc(b1-3)GalNAc
# Summary of the method: as §1
# [12] = biological target: GlcNAc(b1-3)[GlcNAc(b1-4)][GlcNAc(b1-6)]GlcNAc
# Summary of the method: as §1
# [13] = biological target: GlcNAc(b1-3)[GlcNAc(b1-6)]GalNAc
# Summary of the method: as §1
# [14] = biological target: Neu5Ac(a2-3)Gal(b1-3)GlcNAc(b1-2)Man(a1-3)[GlcNAc(b1-4)][Neu5Ac(a2-3)Gal(b1-3)GlcNAc(b1-2)Man(a1-6)]Man(b1-4)GlcNAc(b1-4)GlcNAc
# Summary of the method: as §1
# [15] = biological target: Neu5Ac(a2-3)Gal(b1-4)GlcNAc(b1-2)Man
# Summary of the method: as §1
# [16] = biological target: Neu5Ac(a2-3)Gal(b1-4)GlcNAc(b1-2)Man(a1-3)[Neu5Ac(a2-3)Gal(b1-4)GlcNAc(b1-2)Man(a1-6)]Man(b1-4)GlcNAc(b1-4)[Fuc(a1-6)]GlcNAc
# Summary of the method: as §1
# [17] = biological target: Neu5Ac(a2-3)Gal(b1-4)GlcNAc(b1-3)Gal(b1-4)GlcNAc(b1-2)Man(a1-3)[Neu5Ac(a2-3)Gal(b1-4)GlcNAc(b1-3)Gal(b1-4)GlcNAc(b1-2)Man(a1-6)]Man(b1-4)GlcNAc(b1-4)GlcNAc
# Summary of the method: as §1
# [18] = biological target: Neu5Ac(a2-3)Gal(b1-4)GlcNAc(b1-6)[Gal(b1-3)]GalNAc
# Summary of the method: as §1
# [19] = biological target: Neu5Ac(a2-3)Gal(b1-4)GlcNAc(b1-6)[Neu5Ac(a2-3)Gal(b1-3)]GalNAc
# Summary of the method: as §1
# [20] = biological target: Neu5Ac(a2-3)Gal(b1-4)[Fuc(a1-3)]GlcNAc(b1-2)Man
# Summary of the method: as §1
# [21] = biological target: Neu5Ac(a2-3)GalNAc(b1-4)GlcNAc
# Summary of the method: as §1
# [22] = biological target: Neu5Ac(a2-6)GlcNAc(b1-4)GlcNAc(b1-4)GlcNAc
# Summary of the method: as §1
# [23] = biological target: Neu5Ac(a2-8)Neu5Ac(a2-8)Neu5Ac
# Summary of the method: as §1
# [24] = biological target: Neu5Ac9Ac(a2-3)Gal(b1-4)GlcNAc
# Summary of the method: as §1
binder,measurement,setting,value
B1,glycan array binding signal (z-score),[1],-0.172
same,glycan array binding signal (z-score),[2],-0.15
same,glycan array binding signal (z-score),[3],-0.205
same,glycan array binding signal (z-score),[4],-0.133
same,glycan array binding signal (z-score),Gal3S(b1-4)Glc,-0.151
same,glycan array binding signal (z-score),Gal3S(b1-4)GlcNAc,-0.174
same,glycan array binding signal (z-score),[5],-0.156
same,glycan array binding signal (z-score),GalNAc3S(b1-4)GlcNAc,-0.159
same,glycan array binding signal (z-score),[6],-0.12
same,glycan array binding signal (z-score),[7],-0.089
same,glycan array binding signal (z-score),[8],-0.062
same,glycan array binding signal (z-score),[9],-0.186
same,glycan array binding signal (z-score),[10],0.066
same,glycan array binding signal (z-score),[11],-0.208
same,glycan array binding signal (z-score),[12],-0.144
same,glycan array binding signal (z-score),[13],-0.161
same,glycan array binding signal (z-score),[14],-0.151
same,glycan array binding signal (z-score),[15],-0.197
same,glycan array binding signal (z-score),[16],-0.214
same,glycan array binding signal (z-score),[17],0.149
same,glycan array binding signal (z-score),[18],-0.23
same,glycan array binding signal (z-score),[19],-0.212
same,glycan array binding signal (z-score),[20],-0.187
same,glycan array binding signal (z-score),[21],-0.157
same,glycan array binding signal (z-score),[22],-0.169
same,glycan array binding signal (z-score),[23],-0.144
same,glycan array binding signal (z-score),[24],-0.134
